Screen size: about 16,000 compounds; about 4,000 (25%) were called active. Inconclusive results (about 26%) are left out. Only a sample is shown. Unmarked numbers belong to inactive results. Calls follow the shape of the dose curve; as a rule, active = well fitted curve in the direction sought with a large enough effect; inconclusive = small, poorly fitted or top-dose-only effect, or effect the other way; inactive = no such curve, though single readings can be large or run the other way.
% is scaled to controls: 0 for no effect and ±100 for the full control effect.

In the assay the target is Cytochrome P450 2C9 (Homo sapiens) (UniProt P11712). Nature of the assay: Cytochrome panel assay with activity outcomes. Conditions: recombinant CYP, pro-luciferin dealkylation, luminescence, p450-cyp2c9; series mostly up to 57.1 µM; activity, negative = inhibition: at the top concentration.
Sequence of Cytochrome P450 2C9 (Homo sapiens) (P11712 whole entry, looked up): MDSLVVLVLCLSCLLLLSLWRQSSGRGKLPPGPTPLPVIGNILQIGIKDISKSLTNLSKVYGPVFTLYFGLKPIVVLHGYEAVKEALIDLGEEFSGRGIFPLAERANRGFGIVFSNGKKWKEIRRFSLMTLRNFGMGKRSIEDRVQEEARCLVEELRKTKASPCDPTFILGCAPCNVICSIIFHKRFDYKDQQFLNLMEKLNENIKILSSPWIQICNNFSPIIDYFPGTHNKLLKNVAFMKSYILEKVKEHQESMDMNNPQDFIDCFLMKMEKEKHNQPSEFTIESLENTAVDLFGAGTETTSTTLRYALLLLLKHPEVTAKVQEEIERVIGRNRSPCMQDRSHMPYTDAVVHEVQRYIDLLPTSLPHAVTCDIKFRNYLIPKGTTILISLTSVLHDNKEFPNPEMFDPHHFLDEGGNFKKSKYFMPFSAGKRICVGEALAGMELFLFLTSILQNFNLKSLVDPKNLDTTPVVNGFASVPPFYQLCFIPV
For the compound `CCOC(=O)c1c(-c2ccc(OC)cc2)csc1NC(=O)CCN1C(=O)c2ccccc2C1=O`, the AC50 is 1.41 µM (active). Consider `O=C1CCCCCC1C1(O)C(=O)Nc2ccc(Br)cc21` (stereo not drawn), for which the “activity, negative = inhibition” value is -11.1%. On the same count and under the same terms, the value for `CC(=O)OC[C@@H]1O[C@@H](O/N=C2/C[C@@H](O)[C@@H](O)[C@@H]3[C@@H]4C(=O)N(C[C@@H]5CCCO5)C(=O)[C@H]4CC[C@H]23)[C@H](OC(C)=O)[C@H](OC(C)=O)[C@@H]1OC(C)=O` was 5.35% [at 11.4 µM]; that for `CC(N)=O` was 4.3%.

For `O=C(COc1ccccc1Cl)NC(=S)Nc1cccc(NC(=O)c2ccccc2Cl)c1`, the concentration at half-maximal activity (AC50) was 0.794 µM (active).

In the case of `CC(Oc1ccccc1)c1ccnn1S(=O)(=O)c1ccccc1` (stereo not drawn), the AC50 was 4.47 µM (active). With `CCOC(=O)C1CCCN(C(=O)/C=C/c2cccc([N+](=O)[O-])c2)C1` (stereo not drawn), the “activity, negative = inhibition” value was 6.66%. For the compound `O=c1c(-c2cc(F)cc(F)c2)nc2cnc(N3CCNCC3)nc2n1Cc1cccs1`, the half-maximal activity concentration (AC50) was 3.98 µM (active).

For the compound `CN(C)Cc1ccccc1-c1nccc(N(C)Cc2ccco2)n1`, the activity, negative = inhibition was -2.53% [at 2.29 µM]. With `CCCNC1CCS(=O)(=O)C1` (stereo not drawn), the “activity, negative = inhibition” value is -6.49%. Same read-out and setting: in the case of `O=C(c1cccc(F)c1)N1CCC[C@@]2(CCN(c3ccccc3)C2)C1` it was 4.38%.

For `C=CC1=C(C)C2=Cc3c(C=C)c(C)c4[n]3[Sn+2][n]3c(c(C)c(CCC(=O)O)c3=CC3=NC(=C4)C(C)=C3CCC(=O)O)=CC1=N2`, the “activity, negative = inhibition” value is -7.28%. `CC(=O)NCCNc1ncnc2ccc(-c3ccccc3C#N)cc12`: the “activity, negative = inhibition” value was -2.36% [at 2.29 µM]. Same read-out and setting: in the case of `COc1ccccc1-c1cc(-n2ccnc2)ncn1` it was -8.14% [at 2.29 µM]; in that of `CN(C)c1ncc2nc(-c3ccc(F)cc3)c(=O)n(CCC#N)c2n1`, -14.9%.

`COc1ccc(O[C@H]2C=C[C@@H](c3ccccc3)O[C@H]2COC(=O)CC/C(C)=N\O[C@@H](C)c2cn([C@H](CO)Cc3ccccc3)nn2)cc1`: the half-maximal activity concentration (AC50) is 1.26 µM (active). As to `CC(C)(C)n1nnnc1C(c1cccnc1)N(Cc1ccccc1)Cc1ccco1` (stereo not drawn), the concentration at half-maximal activity (AC50) is 3.98 µM (active). As for `OC1(c2ccc(OC(F)F)cc2)CSC(=Nc2cccnc2)N1C1CC1` (stereo not drawn), the AC50 is 5.01 µM (active).

With `CC(=O)N1CCC2(CC1)CN(c1ccccn1)C2`, the “activity, negative = inhibition” value is 5.68%. Turning to `COc1cccc(OC)c1/C(O)=C(\C#N)c1nc2ccccc2[nH]1`, the AC50 is 11.2 µM (active).

As to `Cc1ncsc1C(=O)N1N=C2/C(=C/c3ccccc3)CCCC2C1c1ccccc1` (stereo not drawn), the AC50 was 2.82 µM (active).

`COc1ccccc1-c1cncnc1N1CCN(C)CC1`: the activity, negative = inhibition was 3.41% [at 2.29 µM].

Take `CCSC(N)=Nc1ccc(C(F)(F)F)cc1`: the “activity, negative = inhibition” value is -14.4%.

Regarding `O=C(c1ccccc1)c1ccc2nc(-c3ccc(NC(=O)c4ccccc4Br)cc3)[nH]c2c1`, the AC50 is 2 µM (active). Same read-out and setting: the value for `CCOC(=O)C1=C(c2ccccc2)N=c2s/c(=C\c3ccco3)c(=O)n2C1c1cccs1` (stereo not drawn) was 8.91 µM (active). Consider `CCOC(=O)N1CCN(c2c(-c3ccccc3)c3cc(Cl)ccc3[nH]c2=O)CC1`, for which the AC50 is 1.26 µM (active).

Turning to `COC(=O)N1CCC2(CCCN(C(=O)Nc3cccc(F)c3)C2)CC1`, the “activity, negative = inhibition” value was 19.8%. Turning to `O=C(NC(=S)NNC(=O)c1cccs1)c1ccco1`, the AC50 was 15.8 µM (active). In the case of `Cc1nn(-c2ccccc2)c2c1C(=O)N(Cc1ccccc1)C(=O)C(C)(C)C2`, the AC50 is 17.8 µM (active). As to `Nn1nnc2ccccc21`, the “activity, negative = inhibition” value is -7.08%. Regarding `Cc1ccc(N2CCN(CCC(=O)O)CC2)cc1`, the activity, negative = inhibition was 10.3% [at 11.4 µM]. Take `Cc1nc2ncnn2c(C)c1CCC(=O)N1CCN(C(=O)c2ccco2)CC1`: the “activity, negative = inhibition” value is -6.62%. As to `CN(C)CCCN1CCC2(CCC(C(C)(C)C)CC2)CC1`, the activity, negative = inhibition is 13% [at 11.4 µM]. For the compound `Cc1cc(SCC(=O)c2ccc(Br)cc2)cc(C)[o+]1`, the AC50 was 2.51 µM (active). With `CC1CCC(C(=O)NC(C(=O)N2CCC(N3CCCCC3)CC2)C(C)C)CC1` (stereo not drawn), the “activity, negative = inhibition” value was -14.4%.

`O=C(CSc1nc2ccccc2s1)Nc1nccs1`: the “activity, negative = inhibition” value is -21%. As for `CC(=O)NCCNc1cc(-c2ccccc2C)ncn1`, the activity, negative = inhibition was 5.2% [at 2.29 µM]. With `O=C(Nc1nnc(C2CC2)s1)C1Cc2ccccc2CN1S(=O)(=O)c1ccccc1F` (stereo not drawn), the half-maximal activity concentration (AC50) is 3.16 µM (active). The same measure, in the same setting: in the case of `CC(=O)Nc1ccc(OC[C@@H](O)CNC(C)C)cc1` it was “inactive”. As to `CCOC(=O)c1c2c(n3ccccc13)C(=O)c1ccccc1C2=O`, the activity, negative = inhibition is -20.1% [at 11.4 µM]. On the same count and under the same terms, the value for `CN(C)c1ccc(-c2nccc(NCc3cccs3)n2)cc1` was -21.1% [at 2.29 µM]. With `O=C(NC(=S)Nc1nc(-c2ccc(Br)cc2)cs1)c1cccnc1`, the “activity, negative = inhibition” value was -6.99%. As to `Cc1n[nH]c(=S)n1/N=C/c1ccc(Br)o1`, the “activity, negative = inhibition” value was -10.7%. Turning to `c1ccc(CCN2CCN=C2Cc2ccccc2)cc1`, the activity, negative = inhibition was -8.28% [at 11.4 µM]. On to `CCCCCCCCSc1nnc(CSc2nc3nc(C)cc(C)n3n2)o1`, for which the AC50 is 17.8 µM (active). `COc1ccc(C2CC(=O)CC(=O)C2n2cncn2)cc1` (stereo not drawn): the “activity, negative = inhibition” value is -4.99%. Consider `O=C(Nc1cccc2[nH]ncc12)c1ccc(F)cc1`, for which the “activity, negative = inhibition” value was -3.46%. Same read-out and setting: in the case of `COc1ccc(/C(C)=N/NC(=O)c2ccc(N(C)C)cc2)cc1` it was -59.1%.

The record behind these values is PubChem BioAssay AID1851 (National Center for Advancing Translational Sciences (NCATS), 2009).
